Test in all cases: Primary qHTS to identify gynecologic anti-cancer compounds using libraries of approved drugs and bioactive compounds (AID 1345084); further: nearly all actives have a fitted effect of over 55% in size
Conditions in all cases: Gynecologic cancer cell panel viability, ATPlite luminescence, 48 h; series mostly up to 57.5 µM

Assay [1] relates to SKOV3. The essentials: (§1)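 Luminescence from the ATPlite ATP-monitoring reagent indicates viable cell number; lower signal means cytotoxicity. Cells received compound 16 h after seeding and were exposed for 48 h across five concentrations.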
In assay [2] the test system is Tov-21-G. The essentials:
as §1

The subject of assay [3] is Tov112D. A digest of the protocol: as §1

The values that follow come from PubChem BioAssay (NCATS).

Results filed as inconclusive are left out. Unmarked numbers belong to inactive results. Activity calls are given as the source filed them. The call rests on the fitted dose curve; in most records, active means well fitted cell-killing curve with a large enough effect; inconclusive means small, poorly fitted or top-dose-only effect, or effect the other way; inactive means flat fitted curve, though single readings scatter.
On the % scale 0 is the no-effect control and ±100 the full control effect; potency means the concentration at half of the fitted maximal effect.

Turning to `CC#C[C@@H](CC(=O)O)c1ccc(OCc2cccc(-c3ccc(C(F)(F)F)cc3)c2)cc1`, the Potency result in assay [1], in assay [2] and in assay [3] was “inactive” each time.

For the molecule `CC(C)(C)c1ccc(C(=O)Nc2cn3cc(-n4ccnc4)ccc3n2)cc1`, the Potency entry in assay [1], in assay [2] and in assay [3] was “inactive” in each case.

Regarding `CCN(c1cc(-c2ccc(CN3CCOCC3)cc2)cc(C(=O)NCc2c(C)cc(C)[nH]c2=O)c1C)C1CCOCC1`, the Potency result in assay [1], in assay [2] and in assay [3] was “inactive” each time.

On to `O=C(NCC1CCN(Cc2cccc(Cl)c2)CC1)[C@@H]1CCCN(c2ncnc3c2nc2n3CCCC2)C1`, for which the Potency result in assay [1], in assay [2] and in assay [3] was “inactive” throughout.

Take `O=C(NCCN1CCOCC1)c1cc2c(Oc3ccc(NC(=O)C4(C(=O)Nc5ccc(F)cc5)CC4)cc3)ccnc2[nH]1`: the Potency entry in assay [1], in assay [2] and in assay [3] was “inactive” throughout.

Regarding `O=C(NCCN1CCC(n2c(=O)[nH]c3ccccc32)CC1)c1cc2cc(F)ccc2[nH]1`, the Potency result in assay [1], in assay [2] and in assay [3] was “inactive” in each case.

As for `O=C(Nc1ccccc1C(=O)Nc1ccc(CCO)cc1)c1ccc([N+](=O)[O-])cc1`, the Potency entry in assay [1], in assay [2] and in assay [3] was “inactive” each time.

In the case of `C[C@@H](O[C@H]1OCCN(Cc2nn(P(=O)(O)O)c(=O)[nH]2)[C@H]1c1ccc(F)cc1)c1cc(C(F)(F)F)cc(C(F)(F)F)c1`, the Potency result in assay [1], in assay [2] and in assay [3] was “inactive” each time.

`COc1cc(OC)c(NC(=O)c2ccc(Cc3cc4c(cc3C)C(C)(C)CCC4(C)C)o2)c(OC)c1`: the Potency result in assay [1], in assay [2] and in assay [3] was “inactive” each time.

On to `COc1c(CCC(=O)O)cccc1O[C@@H]1O[C@H](CO)[C@@H](O)[C@H](O)[C@H]1O`, for which the Potency entry in assay [1], in assay [2] and in assay [3] was “inactive” throughout.

With `COc1ccc(CN2CCN(C(=O)CCNC(=O)c3ccc(C(C)(C)C)cc3)CC2)cc1`, the Potency result in assay [1], in assay [2] and in assay [3] was “inactive” in each case.

As to `Cc1onc(-c2ccccc2)c1C(=O)N1CCN(c2ccc([N+](=O)[O-])cc2Cl)CC1`, the Potency result in assay [1], in assay [2] and in assay [3] was “inactive” each time.

Take `C[C@@H]1O[C@@H](O[C@H]2[C@H](O[C@H]3CC[C@@]4(C)C(CC[C@]5(C)C4C=C[C@]46OC[C@@]7(CCC(C)(C)C[C@H]74)[C@@H](O[C@@H]4O[C@@H](C)[C@H](O)[C@@H](O)[C@H]4O)C[C@]65C)[C@]3(C)CO)O[C@H](CO)[C@@H](O)[C@@H]2O[C@@H]2O[C@H](CO)[C@@H](O)[C@H](O)[C@H]2O)[C@H](O)[C@H](O)[C@H]1O` (some centres undefined): the figures for the activity change, negative = cytotoxicity in assay [1], in assay [2] and in assay [3] were -8.52% [at 11.6 µM], -2.59% [at 11.6 µM] and -0.84% [at 11.6 µM], respectively.

For `CCC(C)/C=C(C)/C=C/C1=CC2=CC(=O)C3(C)OC(C)(O)C(C(=O)OC)C3C2=CO1` (centres undefined), the Potency result in assay [1], in assay [2] and in assay [3] was “inactive” in each case.

Regarding `CC#CCn1c(N2CCCC(N)C2)nc2c1c(=O)n(Cc1nc(C)c3ccccc3n1)c(=O)n2C` (centres undefined), the Potency entry in assay [1], in assay [2] and in assay [3] was “inactive” throughout.

Take `COc1ccc(CCO[C@@H]2O[C@H](CO[C@H]3OC[C@](O)(CO)[C@H]3O)[C@@H](OC(=O)/C=C/c3ccc(O)c(O)c3)[C@H](O[C@@H]3O[C@@H](C)[C@H](O)[C@@H](O)[C@H]3O)[C@H]2O)cc1OC`: the Potency entry in assay [1], in assay [2] and in assay [3] was “inactive” throughout.

Regarding `Cn1ncc(Cl)c1-c1cc(C(=O)N[C@H](CN)Cc2ccc(F)c(F)c2)sc1Cl`, the Potency was 14.1 µM (active) in assay [1] and 891 nM (active) in assay [2]. Also, the Potency entry in assay [3] was “inactive”.

As to `C=CC(C)(C)c1[nH]c2ccccc2c1C[C@@H]1NC(=O)[C@H](C)NC1=O`, the Potency result in assay [1], in assay [2] and in assay [3] was “inactive” in each case.

As for `CC1(C)CC[C@]23CO[C@@]4(CCC5[C@@]6(C)CC[C@H](O[C@@H]7OC[C@H](O[C@@H]8O[C@H](CO)[C@@H](O)[C@H](O)[C@H]8O[C@@H]8OC[C@@H](O)[C@H](O)[C@H]8O)[C@H](O)[C@H]7O)[C@@](C)(CO)C6CC[C@@]5(C)[C@]4(C)CC2=O)[C@@H]3C1` (some centres undefined), the activity change, negative = cytotoxicity in assay [1] was -7.83% [at 11.6 µM]; in assay [2], -3.45% [at 11.6 µM]; in assay [3] it was 1.26% [at 11.6 µM].

For `C#CCOc1ccc2c(c1)c(-c1ccc(C(C)C)cc1)nc(=O)n2C(C)C`, the Potency result in assay [1], in assay [2] and in assay [3] was “inactive” throughout.

Turning to `C[C@@H]1O[C@@H](O[C@H]2CC[C@@]3(C)C(CC[C@]4(C)C3CC=C3[C@@H]5CC(C)(C)CC[C@]5(C(=O)O[C@@H]5O[C@H](CO)[C@@H](O)[C@H](O)[C@H]5O)CC[C@]34C)[C@]2(C)CO)[C@H](O)[C@H](O[C@@H]2O[C@H](CO)[C@@H](O)[C@H](O)[C@H]2O)[C@H]1O` (some centres undefined), the activity change, negative = cytotoxicity in assay [1] is 8.14% [at 11.6 µM]; in assay [2], -24% [at 11.6 µM]; in assay [3] it was 1.58% [at 11.6 µM].

As to `Cc1cccc(-c2[nH]ncc2-c2ccc(F)c(-c3cnn(CCO)c3)c2)n1`, the Potency entry in assay [1], in assay [2] and in assay [3] was “inactive” each time.

In the case of `CCOC(=O)c1cnc2ccc(-c3cncc(NS(=O)(=O)c4ccccc4)c3)cn12`, the Potency is 31.6 µM (active) in assay [1], 4470 nM (active) in assay [2] and 1.41 µM (active) in assay [3].

Regarding `N#Cc1ccc2ncnc(NCCc3ccccc3)c2c1`, the Potency result in assay [1], in assay [2] and in assay [3] was “inactive” throughout.

For `CC(C)(C)c1ccc(NC(=O)N2CCN(c3ncccc3Cl)CC2)cc1`, the Potency in assay [1] is 22.4 µM (active). Also, the Potency entry in assay [2] and in assay [3] was “inactive” throughout.

As for `C=CCc1ccc(OC(C)Cc2ccc(OC)c(OC)c2)c(OC)c1` (centres undefined), the Potency entry in assay [1], in assay [2] and in assay [3] was “inactive” in each case.

Turning to `COc1ccc(CNCc2cccc3ccccc23)cc1`, the Potency result in assay [1], in assay [2] and in assay [3] was “inactive” throughout.

On to `CN1CCN(c2ccc(Nc3cc(-c4cccc(-n5ccc6cc(C7CC7)cc(F)c6c5=O)c4CO)cn(C)c3=O)nc2)CC1`, for which the Potency result in assay [1], in assay [2] and in assay [3] was “inactive” each time.
